{
  "source": "PubChem BioAssay AID1159580",
  "about": "(chemical genetic matrix, 2015)",
  "experiment": "chemical genetic growth profiling, strain panel (AID 1159580);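 further: tested at 20 µM; growth read once vehicle control cultures reached saturation at 30 °C; 1 = growth at the plate median or of vehicle wells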",
  "conditions": "S. cerevisiae deletion strains, growth OD",
  "note": "Where “and” joins values, the source holds several entries; their conditions need not be identical. Identical values can stand only once. About 2,000 (36%) of roughly 5,500 compounds were called active. Not shown: some 18% with an inconclusive outcome. No stated cut-off is given here; in the data, active means normalized growth mostly below about 0.91 (no sharp cut-off); inconclusive means no clear call, values can overlap the other calls; inactive means mostly above about 0.92. Some of the results follow.",
  "data": [
    {"compound": "Oc1cccc2cccnc12", "values": [
      {"measurement": "normalized growth", "setting": "locus YAL021C, strain ccr4, stronger effect = lower value", "value": "0.0769 (active)"},
      {"measurement": "normalized growth", "setting": "locus YAL026C, strain drs2, stronger effect = lower value", "value": "0.0625 (active)"},
      {"measurement": "normalized growth", "setting": "locus YAL030W, strain snc1, stronger effect = lower value", "value": "0.0718 (active)"},
      {"measurement": "normalized growth", "setting": "locus YBL061C, strain skt5, stronger effect = lower value", "value": "0.0722 (active)"},
      {"measurement": "normalized growth", "setting": "locus YBR009C, strain hhf1, stronger effect = lower value", "value": "0.0681 (active)"},
      {"measurement": "normalized growth", "setting": "locus YBR021W, strain FUR4, stronger effect = lower value", "value": "0.0928 (active)"},
      {"measurement": "normalized growth", "setting": "locus YBR023C, strain chs3, stronger effect = lower value", "value": "0.076 (active)"},
      {"measurement": "normalized growth", "setting": "locus YBR171W, strain sec66, stronger effect = lower value", "value": "0.076 (active)"},
      {"measurement": "normalized growth", "setting": "locus YBR229C, strain ROT2, stronger effect = lower value", "value": "0.0533 (active)"},
      {"measurement": "normalized growth", "setting": "locus YBR231C, strain swc5, stronger effect = lower value", "value": "0.0897 (active)"},
      {"measurement": "normalized growth", "setting": "locus YBR279W, strain paf1, stronger effect = lower value", "value": "0.0618 (active)"},
      {"measurement": "normalized growth", "setting": "locus YCL011C, strain gbp2, stronger effect = lower value", "value": "0.0567 (active)"},
      {"measurement": "normalized growth", "setting": "locus YCL016C, strain dcc1, stronger effect = lower value", "value": "0.229 (active)"},
      {"measurement": "normalized growth", "setting": "locus YCL029C, strain bik1, stronger effect = lower value", "value": "0.738 (active)"},
      {"measurement": "normalized growth", "setting": "locus YCL061C, strain MRC1, stronger effect = lower value", "value": "0.064 (active)"},
      {"measurement": "normalized growth", "setting": "locus YCL069W, strain vba3, stronger effect = lower value", "value": "0.0627 (active)"},
      {"measurement": "normalized growth", "setting": "locus YCR088W, strain abp1, stronger effect = lower value", "value": "0.0593 (active)"},
      {"measurement": "normalized growth", "setting": "locus YDL005C, strain med2, stronger effect = lower value", "value": "0.646 (active)"},
      {"measurement": "normalized growth", "setting": "locus YDL035C, strain GPR1, stronger effect = lower value", "value": "0.0493 (active)"},
      {"measurement": "normalized growth", "setting": "locus YDL040C, strain nat1, stronger effect = lower value", "value": "0.476 (active)"},
      {"measurement": "normalized growth", "setting": "locus YDL074C, strain BRE1, stronger effect = lower value", "value": "0.0979 (active)"},
      {"measurement": "normalized growth", "setting": "locus YDL101C, strain DUN1, stronger effect = lower value", "value": "0.869 (active)"},
      {"measurement": "normalized growth", "setting": "locus YDL134C, strain PPH21, stronger effect = lower value", "value": "0.0515 (active)"},
      {"measurement": "normalized growth", "setting": "locus YDL185W, strain tfp1, stronger effect = lower value", "value": "0.0598 (active)"},
      {"measurement": "normalized growth", "setting": "locus YDL192W, strain arf1, stronger effect = lower value", "value": "0.0601 (active)"},
      {"measurement": "normalized growth", "setting": "locus YDR001C, strain nth1, stronger effect = lower value", "value": "0.0574 (active)"},
      {"measurement": "normalized growth", "setting": "locus YDR069C, strain doa4, stronger effect = lower value", "value": "0.0712 (active)"},
      {"measurement": "normalized growth", "setting": "locus YDR101C, strain arx1, stronger effect = lower value", "value": "0.375 (active)"},
      {"measurement": "normalized growth", "setting": "locus YDR137W, strain rgp1, stronger effect = lower value", "value": "0.0843 (active)"},
      {"measurement": "normalized growth", "setting": "locus YDR159W, strain sac3, stronger effect = lower value", "value": "0.616 (active)"},
      {"measurement": "normalized growth", "setting": "locus YDR162C, strain NBP2, stronger effect = lower value", "value": "0.0547 (active)"},
      {"measurement": "normalized growth", "setting": "locus YDR195W, strain ref2", "value": "0.117 (active)"},
      {"measurement": "normalized growth", "setting": "locus YDR297W, strain sur2, stronger effect = lower value", "value": "0.0588 (active)"},
      {"measurement": "normalized growth", "setting": "locus YDR318W, strain mcm21, stronger effect = lower value", "value": "0.0646 (active)"},
      {"measurement": "normalized growth", "setting": "locus YDR334W, strain swr1, stronger effect = lower value", "value": "0.0621 (active)"},
      {"measurement": "normalized growth", "setting": "locus YDR335W, strain msn5, stronger effect = lower value", "value": "0.0595 (active)"},
      {"measurement": "normalized growth", "setting": "locus YDR388W, stronger effect = lower value", "value": "0.0582 (active)"},
      {"measurement": "normalized growth", "setting": "locus YDR392W, strain spt3, stronger effect = lower value", "value": "0.0932 (active)"},
      {"measurement": "normalized growth", "setting": "locus YDR502C, strain sam2, stronger effect = lower value", "value": "0.0651 (active)"},
      {"measurement": "normalized growth", "setting": "locus YEL003W, strain gim4, stronger effect = lower value", "value": "0.0548 (active)"},
      {"measurement": "normalized growth", "setting": "locus YEL037C, strain rad23, stronger effect = lower value", "value": "0.0582 (active)"},
      {"measurement": "normalized growth", "setting": "locus YEL061C, strain CIN8 (second series), stronger effect = lower value", "value": "0.0606 (active)"},
      {"measurement": "normalized growth", "setting": "locus YEL061C, strain CIN8, stronger effect = lower value", "value": "0.0683 (active)"},
      {"measurement": "normalized growth", "setting": "locus YER015W, strain faa2, stronger effect = lower value", "value": "0.0643 (active)"},
      {"measurement": "normalized growth", "setting": "locus YER016W, strain bim1, stronger effect = lower value", "value": "0.0729 (active)"},
      {"measurement": "normalized growth", "setting": "locus YER110C, stronger effect = lower value", "value": "0.107 (active)"},
      {"measurement": "normalized growth", "setting": "locus YER111C, strain swi4, stronger effect = lower value", "value": "0.0869 (active)"},
      {"measurement": "normalized growth", "setting": "locus YER155C, strain BEM2 (second series), stronger effect = lower value", "value": "0.0885 (active)"},
      {"measurement": "normalized growth", "setting": "locus YER155C, strain BEM2, stronger effect = lower value", "value": "0.503 (active)"},
      {"measurement": "normalized growth", "setting": "locus YER167W, strain BCK2, stronger effect = lower value", "value": "0.0575 (active)"},
      {"measurement": "normalized growth", "setting": "locus YFR010W, strain ubp6, stronger effect = lower value", "value": "0.0669 (active)"},
      {"measurement": "normalized growth", "setting": "locus YGL078C, strain dbp3, stronger effect = lower value", "value": "0.0567 (active)"},
      {"measurement": "normalized growth", "setting": "locus YGL086W, strain mad1, stronger effect = lower value", "value": "0.0544 (active)"},
      {"measurement": "normalized growth", "setting": "locus YGL167C, strain pmr1, stronger effect = lower value", "value": "0.113 (active)"},
      {"measurement": "normalized growth", "setting": "locus YGL173C, strain kem1, stronger effect = lower value", "value": "0.07 (active)"},
      {"measurement": "normalized growth", "setting": "locus YGL227W, strain vid30, stronger effect = lower value", "value": "0.0635 (active)"},
      {"measurement": "normalized growth", "setting": "locus YGL240W, strain doc1, stronger effect = lower value", "value": "0.0777 (active)"},
      {"measurement": "normalized growth", "setting": "locus YGL248W, strain PDE1, stronger effect = lower value", "value": "0.0532 (active)"},
      {"measurement": "normalized growth", "setting": "locus YGL253W, strain hxk2, stronger effect = lower value", "value": "0.0539 (active)"},
      {"measurement": "normalized growth", "setting": "locus YGR135W, strain pre9, stronger effect = lower value", "value": "0.0644 (active)"},
      {"measurement": "normalized growth", "setting": "locus YGR252W, strain gcn5, stronger effect = lower value", "value": "0.152 (active)"},
      {"measurement": "normalized growth", "setting": "locus YHR013C, strain ard1, stronger effect = lower value", "value": "0.105 (active)"},
      {"measurement": "normalized growth", "setting": "locus YHR027C, strain rpn1, stronger effect = lower value", "value": "0.0611 (active)"},
      {"measurement": "normalized growth", "setting": "locus YHR030C, strain SLT2, stronger effect = lower value", "value": "0.0533 (active) and 0.903 (inactive)"},
      {"measurement": "normalized growth", "setting": "locus YHR079C, strain IRE1 (second series), stronger effect = lower value", "value": "0.0905 (active)"},
      {"measurement": "normalized growth", "setting": "locus YHR079C, strain IRE1, stronger effect = lower value", "value": "0.908 (inactive)"},
      {"measurement": "normalized growth", "setting": "locus YHR094C, strain hxt1, stronger effect = lower value", "value": "0.0596 (active)"},
      {"measurement": "normalized growth", "setting": "locus YHR129C, strain ARP1, stronger effect = lower value", "value": "0.576 (active)"},
      {"measurement": "normalized growth", "setting": "locus YHR142W, strain chs7, stronger effect = lower value", "value": "0.0731 (active)"},
      {"measurement": "normalized growth", "setting": "locus YHR200W, strain rpn10, stronger effect = lower value", "value": "0.0598 (active)"},
      {"measurement": "normalized growth", "setting": "locus YIL066C, strain RNR3, stronger effect = lower value", "value": "0.156 (active)"},
      {"measurement": "normalized growth", "setting": "locus YIL073C, strain SPO22, stronger effect = lower value", "value": "0.0972 (active)"},
      {"measurement": "normalized growth", "setting": "locus YIL125W, strain kgd1, stronger effect = lower value", "value": "0.0587 (active)"},
      {"measurement": "normalized growth", "setting": "locus YIR030C, strain dcg1, stronger effect = lower value", "value": "0.0603 (active)"},
      {"measurement": "normalized growth", "setting": "locus YJL092W, strain hpr5, stronger effect = lower value", "value": "0.058 (active)"},
      {"measurement": "normalized growth", "setting": "locus YJL095W, strain BCK1 (second series), stronger effect = lower value", "value": "0.09 (active)"},
      {"measurement": "normalized growth", "setting": "locus YJL095W, strain BCK1, stronger effect = lower value", "value": "0.165 (active) and 0.93 (inactive)"},
      {"measurement": "normalized growth", "setting": "locus YJL115W, strain asf1, stronger effect = lower value", "value": "0.0712 (active)"},
      {"measurement": "normalized growth", "setting": "locus YJL129C, strain trk1, stronger effect = lower value", "value": "0.0863 (active)"},
      {"measurement": "normalized growth", "setting": "locus YJL134W, strain LCB3, stronger effect = lower value", "value": "0.388 (active)"},
      {"measurement": "normalized growth", "setting": "locus YJL154C, strain vps35, stronger effect = lower value", "value": "0.0589 (active)"},
      {"measurement": "normalized growth", "setting": "locus YJL164C, strain tpk1, stronger effect = lower value", "value": "0.0791 (active)"},
      {"measurement": "normalized growth", "setting": "locus YJL166W, strain qcr8, stronger effect = lower value", "value": "0.0604 (active)"},
      {"measurement": "normalized growth", "setting": "locus YJL168C, strain set2, stronger effect = lower value", "value": "0.0577 (active)"},
      {"measurement": "normalized growth", "setting": "locus YJL187C, strain SWE1 (second series), stronger effect = lower value", "value": "0.057 (active)"},
      {"measurement": "normalized growth", "setting": "locus YJL187C, strain SWE1, stronger effect = lower value", "value": "0.101 (active)"},
      {"measurement": "normalized growth", "setting": "locus YJR043C, strain POL32, stronger effect = lower value", "value": "0.0576 (active)"},
      {"measurement": "normalized growth", "setting": "locus YJR066W, strain TOR1, stronger effect = lower value", "value": "0.871 (inactive)"}
    ]}
  ]
}
